PubChem BioAssay AID1159580 (chemical genetic matrix, 2015)
Hit rate of the full screen: of about 5,500 compounds, about 2,000 (36%) were called active. Inconclusive results (about 18%) are left out. No stated cut-off is given here; in the data, active means normalized growth mostly below about 0.91 (no sharp cut-off); inconclusive means no clear call, values can overlap the other calls; inactive means mostly above about 0.92. Some of the results follow.

Assay: chemical genetic growth profiling, strain panel (AID 1159580);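 further: tested at 20 µM; growth read once vehicle control cultures reached saturation at 30 °C; 1 = growth at the plate median or of vehicle wells; lower values mean less growth of the strain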
Details: S. cerevisiae deletion strains, growth OD

Measured: normalized growth

CC(=O)O[C@H]1CCC2(C)C3=C(CCC2C1(C)C)[C@@]1(C)CC[C@@H](C(C)CCC=C(C)C)[C@]1(C)CC3 (some centres not stated)
inactive: locus YAL021C, strain ccr4, hits give low values 1.02 | locus YAL026C, strain drs2, hits give low values 1.03 | locus YAL030W, strain snc1, hits give low values 1.03 | locus YBL061C, strain skt5, hits give low values 1.04 | locus YBR009C, strain hhf1, hits give low values 1.03 | locus YBR021W, strain FUR4, hits give low values 0.912 | locus YBR023C, strain chs3, hits give low values 1.03 | locus YBR171W, strain sec66, hits give low values 1.05 | locus YBR229C, strain ROT2, hits give low values 1.04 | locus YBR231C, strain swc5, hits give low values 1.04 | locus YBR279W, strain paf1, hits give low values 1.02 | locus YCL011C, strain gbp2, hits give low values 1.04 | locus YCL016C, strain dcc1, hits give low values 1.03 | locus YCL029C, strain bik1, hits give low values 1.01 | locus YCL061C, strain MRC1, hits give low values 1.04 | locus YCL069W, strain vba3, hits give low values 1.03 | locus YCR088W, strain abp1, hits give low values 1.03 | locus YDL005C, strain med2, hits give low values 1.03 | locus YDL035C, strain GPR1, hits give low values 0.911 | locus YDL040C, strain nat1, hits give low values 1.03 | locus YDL074C, strain BRE1, hits give low values 0.973 | locus YDL101C, strain DUN1, hits give low values 1.02 | locus YDL185W, strain tfp1, hits give low values 1.05 | locus YDL192W, strain arf1, hits give low values 1.03 | locus YDR001C, strain nth1, hits give low values 1.03 | locus YDR069C, strain doa4, hits give low values 1.03 | locus YDR101C, strain arx1, hits give low values 1.02 | locus YDR137W, strain rgp1, hits give low values 1.02 | locus YDR150W, strain NUM1, hits give low values 1.05 | locus YDR159W, strain sac3, hits give low values 1.07 | locus YDR162C, strain NBP2, hits give low values 1.01 | locus YDR195W, strain ref2 1.03 | locus YDR297W, strain sur2, hits give low values 1.03 | locus YDR318W, strain mcm21, hits give low values 1.02 | locus YDR334W, strain swr1, hits give low values 1.04 | locus YDR335W, strain msn5, hits give low values 1.02 | locus YDR388W, hits give low values 1.06 | locus YDR392W, strain spt3, hits give low values 1.04 | locus YDR502C, strain sam2, hits give low values 1.01 | locus YEL003W, strain gim4, hits give low values 1.02 | locus YEL037C, strain rad23, hits give low values 1.02 | locus YEL061C, strain CIN8 (second series), hits give low values 1.03 | locus YEL061C, strain CIN8, hits give low values 1.04 | locus YER015W, strain faa2, hits give low values 1.03 | locus YER016W, strain bim1, hits give low values 1.04 | locus YER110C, hits give low values 1.06 | locus YER111C, strain swi4, hits give low values 1.04 | locus YER155C, strain BEM2 (second series), hits give low values 1.04 | locus YER155C, strain BEM2, hits give low values 1.03 | locus YER167W, strain BCK2, hits give low values 1.03 | locus YFR010W, strain ubp6, hits give low values 1.03 | locus YGL078C, strain dbp3, hits give low values 0.932 | locus YGL086W, strain mad1, hits give low values 1.02 | locus YGL167C, strain pmr1, hits give low values 1.04 | locus YGL173C, strain kem1, hits give low values 1.02 | locus YGL227W, strain vid30, hits give low values 1.03 | locus YGL240W, strain doc1, hits give low values 1.03 | locus YGL248W, strain PDE1, hits give low values 1 | locus YGL253W, strain hxk2, hits give low values 1.02 | locus YGR078C, strain PAC10, hits give low values 1 | locus YGR135W, strain pre9, hits give low values 1 | locus YGR229C, strain SMI1, hits give low values 0.963 | locus YGR252W, strain gcn5, hits give low values 0.884 | locus YHR013C, strain ard1, hits give low values 1.08 | locus YHR027C, strain rpn1, hits give low values 1.02 | locus YHR079C, strain IRE1 (second series), hits give low values 1.06 | locus YHR094C, strain hxt1, hits give low values 1.06 | locus YHR129C, strain ARP1, hits give low values 1.04 | locus YHR142W, strain chs7, hits give low values 1.04 | locus YHR200W, strain rpn10, hits give low values 1.03 | locus YIL066C, strain RNR3, hits give low values 1.02 | locus YIL073C, strain SPO22, hits give low values 1.06 | locus YIL125W, strain kgd1, hits give low values 1.01 | locus YJL092W, strain hpr5, hits give low values 1.03 | locus YJL095W, strain BCK1 (second series), hits give low values 1.03 | locus YJL095W, strain BCK1, hits give low values 1.03 | locus YJL115W, strain asf1, hits give low values 1.04 | locus YJL129C, strain trk1, hits give low values 1.07 | locus YJL134W, strain LCB3, hits give low values 1.04 | locus YJL154C, strain vps35, hits give low values 1.03 | locus YJL164C, strain tpk1, hits give low values 1.02 | locus YJL166W, strain qcr8, hits give low values 1.03 | locus YJL168C, strain set2, hits give low values 1.06 | locus YJL187C, strain SWE1 (second series), hits give low values 0.989 | locus YJL187C, strain SWE1, hits give low values 1.01 | locus YJR043C, strain POL32, hits give low values 0.941 | locus YJR075W, strain HOC1, hits give low values 1.04 | locus YKL068W, hits give low values 1.04 | locus YKL085W, strain MDH1 (second series), hits give low values 1.03 | locus YKL085W, strain MDH1, hits give low values 1.03 | locus YKL160W, strain elf1, hits give low values 1.02 | locus YKR001C, strain vps1, hits give low values 0.997 | locus YKR026C, strain gcn3, hits give low values 1.04 | locus YKR091W, strain srl3, hits give low values 1.03 | locus YLL001W, strain dnm1, hits give low values 1.03 | locus YLL026W, hits give low values 1.02 | locus YLL041C, strain sdh2, hits give low values 1.05 | locus YLR027C, strain aat2, hits give low values 1.04 | locus YLR039C, strain RIC1, hits give low values 1.08 | locus YLR058C, strain SHM2, hits give low values 1.01 | locus YLR102C, strain apc9, hits give low values 1.05 | locus YLR221C, strain rsa3, hits give low values 1.03 | locus YLR258W, strain gsy2, hits give low values 1.04 | locus YLR262C, strain YPT6 (second series), hits give low values 1.02 | locus YLR262C, strain YPT6, hits give low values 0.994 | locus YLR268W, strain sec22, hits give low values 1.02 | locus YLR320W, strain mms22, hits give low values 1.05 | locus YLR330W, strain CHS5, hits give low values 1.03 | locus YLR342W, strain FKS1 (second series), hits give low values 0.953 | locus YLR342W, strain FKS1, hits give low values 1.04 | locus YLR357W, strain rsc2, hits give low values 1.04 | locus YLR370C, strain arc18, hits give low values 1.02 | locus YLR384C, strain iki3, hits give low values 1.05 | locus YLR418C, strain cdc73, hits give low values 1.09 | locus YML016C, strain PPZ1, hits give low values 1.05 | locus YML032C, strain rad52, hits give low values 0.994 | locus YML120C, strain ndi1, hits give low values 1.03 | locus YML124C, strain tub3, hits give low values 1.06 | locus YMR058W, strain fet3, hits give low values 1.03 | locus YMR078C, strain ctf18, hits give low values 1.08 | locus YMR125W, strain sto1, hits give low values 1.03 | locus YMR129W, hits give low values 1.03 | locus YMR205C, strain PFK2, hits give low values 1.04 | locus YMR223W, strain ubp8, hits give low values 1.01 | locus YMR231W, strain pep5, hits give low values 1 | locus YMR307W, strain GAS1, hits give low values 0.972 | locus YNL067W, strain RPL9B, hits give low values 0.969 | locus YNL071W, strain lat1, hits give low values 1.03 | locus YNL209W, strain ssb2, hits give low values 1.04 | locus YNL233W, strain BNI4, hits give low values 1.04 | locus YNL248C, strain rpa49, hits give low values 1.02 | locus YNL250W, strain rad50, hits give low values 1.04 | locus YNL271C, strain bni1, hits give low values 1.05 | locus YNL298W, strain CLA4, hits give low values 0.986 | locus YNL307C, strain MCK1, hits give low values 1.07 | locus YNL322C, strain KRE1 (second series), hits give low values 1.03 | locus YNR049C, strain mso1, hits give low values 1.03 | locus YNR052C, strain pop2, hits give low values 0.99 | locus YOL012C, strain htz1 1.57 | locus YOL147C, strain pex11, hits give low values 1.05 | locus YOR001W, strain rrp6, hits give low values 1.01 | locus YOR061W, strain CKA2, hits give low values 0.996 | locus YOR069W, strain VPS5, hits give low values 1.03 | locus YOR070C, strain gyp1, hits give low values 1.01 | locus YOR080W, strain dia2, hits give low values 1.02 | locus YOR083W, strain WHI5, hits give low values 1.01 | locus YOR106W, strain vam3, hits give low values 1 | locus YOR136W, strain idh2, hits give low values 1.04 | locus YOR144C, strain elg1, hits give low values 1.04 | locus YOR184W, strain ser1, hits give low values 0.926 | locus YOR265W, strain rbl2, hits give low values 1.03 | locus YOR270C, strain vph1, hits give low values 0.999 | locus YOR290C, strain snf2, hits give low values 1.02 | locus YOR316C, strain cot1, hits give low values 1.06 | locus YPL051W, strain arl3, hits give low values 1.01 | locus YPL078C, strain atp4, hits give low values 1.02 | locus YPL106C, strain sse1, hits give low values 1.09 | locus YPL240C, strain hsp82, hits give low values 1.03 | locus YPL241C, strain CIN2, hits give low values 1.05 | locus YPR119W, strain clb2, hits give low values 1.06 | locus YPR141C, strain kar3, hits give low values 1.08 | locus YPR163C, strain tif3, hits give low values 1.04 | locus YPR167C, strain met16, hits give low values 1.03 | strain wtn01, hits give low values 0.997
active: locus YIR030C, strain dcg1, hits give low values 1.08 [resistant] | locus YKL009W, strain mrt4, hits give low values 0.846 | locus YLR371W, strain rom2, hits give low values 1.1 [resistant]
